DENV2 CPE = protects cells from dengue virus 2 cytopathic effect; DENV2-infected cells, cytopathic effect rescue, plate reader; CPE inhibition, % at 9.99 µM; 350,000 tested, 1.7% active; in the data active = CPE inhibition above about 20%, passing the limit was not always enough; tested in BHK-21 cells;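 also: 0% = median of neutral control wells and 100% = median of positive control wells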
RAD52 anneal inh = RAD52 (human) annealing inhibition | inhibition, % at 18.7 µM | P43351 | recombinant RAD52 DNA annealing, FRET fluorescence | 360,000 tested, 0.46% active | AID 651710;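 active = every replicate showing at least 50% inhibition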
dFosB act-1 = enhances mouse delta FosB homodimer DNA binding; 340,000 tested, 0.99% active; purified delta FosB, TAMRA-CDK5 oligo fluorescence polarization; percent of positive-control signal above neutral wells; activation, % at 25 µM; AID 493131; P13346;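 active = mean activation above about 17%, with every replicate also reaching it, limit read from the data, passing the limit was not always enough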
Target sequence (P13346 whole entry, looked up): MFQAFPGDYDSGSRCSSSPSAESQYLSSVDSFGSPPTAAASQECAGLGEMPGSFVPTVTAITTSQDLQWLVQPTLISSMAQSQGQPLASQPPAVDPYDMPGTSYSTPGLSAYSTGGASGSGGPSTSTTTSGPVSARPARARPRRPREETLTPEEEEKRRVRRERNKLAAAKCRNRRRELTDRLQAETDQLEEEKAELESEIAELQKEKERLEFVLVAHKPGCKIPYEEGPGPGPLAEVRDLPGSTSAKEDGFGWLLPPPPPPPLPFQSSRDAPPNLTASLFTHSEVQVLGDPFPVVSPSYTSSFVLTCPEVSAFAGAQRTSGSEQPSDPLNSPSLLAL
GSIS activator = primary screen for activators of insulin secretion dependent on glucose, INS-1E cells, GLuc reporter luminescence. INS-1E GLuc reporter insulin secretion, 2-3 h. 370,000 tested, 0.61% active. activation, % at 16.6 µM;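 active = lowest replicate activation of at least 40%, so every replicate reaches that level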;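 also: 0% = median of neutral control wells and 100% = median of IBMX positive control wells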
RAD54 branch = inhibitors of human RAD54 branch migration | Q92698 | 360,000 tested, 0.14% active | RAD54 Holliday junction branch migration, FAM/BHQ fluorescence | inhibition, % at 10.4 µM;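 active = mean normalized replicate activity at least 40 and at least half of replicates scoring 40 or more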;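 also: 0% = median of neutral control wells and 100% = median of positive control wells; inhibitors cause a drop in the FAM fluorescence signal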
MLL AF4-AF9 inh = blocks AF4 peptide binding to human AF9; P42568; AlphaScreen, biotin-AF4 peptide binding to FLAG-AF9; inhibition, % at 10 µM; 350,000 tested, 0.47% active; AID 651704;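 active = every replicate reaching a set inhibition limit, whatever the replicate mean, cut at about 25% in these data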;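 also: 0% = plate neutral control median and 100% = total signal loss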
dFosB act-2 = delta FosB (mouse) homodimer activation. shares compounds with dFosB act-1. purified delta FosB, TAMRA-CDK5 oligo fluorescence polarization; normalised: neutral wells 0, positive control 100. activation, % at 24.9 µM. 2,400 tested, under 10 active. AID 588690;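 active = highest replicate activation at or above 34% and every replicate reaching that threshold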;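 also: higher polarization means more probe DNA bound by delta FosB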
* = called active by the depositor; ? = inconclusive; · = no result given. In the library only some 3.1% were active in any assay of this set; here they are far more common.

SMILES	DENV2 CPE	RAD52 anneal inh	dFosB act-1	GSIS activator	RAD54 branch	MLL AF4-AF9 inh	dFosB act-2
CCC(C)C(NC(=O)c1ccccc1NC(=O)c1ccco1)C(=O)NC1CCCCC1 (stereo not drawn)	·	·	31*	·	11	·	1
CCc1nnc(NC(=O)c2cccc(S(=O)(=O)N3CCc4ccccc43)c2)s1	·	·	34*	·	·	·	0
CCN(CC)CCN(C(=O)c1cc2c(ccc3ccccc32)oc1=O)c1nc2cc3c(cc2s1)OCCO3	?	42	71*	-45	25	6	0
C[C@@H]1CCCCO[C@H](CN(C)Cc2ccc(C(=O)O)cc2)[C@H](C)CN([C@@H](C)CO)C(=O)c2cc(NC(=O)Nc3ccccc3)ccc2O1	2	11	·	-3	2	-9	·
CC(C)NC(=O)N(C)C[C@H]1Oc2ncc(C#CCC3CCCC3)cc2C(=O)N([C@@H](C)CO)C[C@H]1C	8	27	·	-5	5	-9	·
C[C@H](NC(=O)C[C@H]1C[C@H]2c3cc(NC(=O)Nc4ccc(C(F)(F)F)cc4)ccc3O[C@H]2[C@H](CO)O1)c1ccccc1	5	1	·	9	4	-4	·
CCOC(=O)/C=C/C(=O)Nc1ccc(S(=O)(=O)Nc2c(C)cc(C)cc2C)cc1	-1	-3	20*	-24	·	4	6
O=C(C[C@@H]1C[C@@H]2c3cc(NC(=O)C4CCC4)ccc3O[C@@H]2[C@H](CO)O1)NCc1ccccc1F	0	-2	·	-10	-4	-2	·
CCSc1ccc(C(=O)Nc2ccc(Br)cn2)cc1[N+](=O)[O-]	·	0	19*	-1	·	-2	-7
CCC(NC(=O)c1ccccc1NC(=O)c1ccco1)C(=O)NNC(=O)c1ccncc1 (stereo not drawn)	?	-12	·	9	0	·	·
COc1ccc(/C=C/c2nc(N)nc(-c3ccccc3O)n2)cc1OC	-5	-14	10	-14	·	3	·
Oc1ccc(Br)cc1-c1cc(-c2ccc(Cl)cc2)n[nH]1	·	·	28*	·	·	·	-1
COc1ccc2c3c(n(C)c2c1)[C@H](CO)N(C(C)=O)CC31CCN(Cc2nccs2)CC1	-6	·	·	11	·	2	·
C[C@H]1CN([C@@H](C)CO)C(=O)Cc2cc(N(C)C)ccc2O[C@H]1CN(C)C(=O)Nc1ccc(F)cc1	12	0	·	3	·	-1	·
COc1ccc(-c2csc(NC(=S)NC(=O)c3ccc(S(=O)(=O)N(C)C)cc3)n2)cc1OC	-10	-10	29*	39	-4	-1	0
COc1ccc(-c2cc3c(=O)n(CC(=O)NCc4ccc(F)cc4)ncn3n2)cc1	-3	-5	101*	·	3	-6	?
CO[C@H]1CN(C)C(=O)c2ccc(NC(=O)c3cccc(Oc4ccccc4)c3)cc2OC[C@H](C)NC[C@@H]1C	3	12	·	-7	·	5	·
COc1cc(C(=S)N2CCOCC2)ccc1OC(=O)c1ccccc1	3	-4	-7	-14	6	2	·
COc1ccc2c3c([nH]c2c1)[C@H](CO)N(Cc1nccs1)CC31CN(C(=O)C2CCCCC2)C1	-8	-26	·	0	·	9	·
O=C(NCC1OCCc2ccccc21)c1ccc(NC(=O)c2ccc(Cl)cc2Cl)cc1 (stereo not drawn)	·	·	45*	267*	-4	·	5
Fc1ccc(-c2noc(-c3ccc4c(c3)CCO4)n2)cc1	0	9	28*	8	-4	-1	3
C[C@@H]1CCCCO[C@@H](CN(C)C(=O)Nc2ccc3c(c2)OCO3)[C@@H](C)CN([C@H](C)CO)C(=O)c2cc(NS(=O)(=O)c3ccc(Cl)cc3)ccc2O1	-7	16	·	-3	0	-10	·
C[C@@H]1CN([C@H](C)CO)C(=O)c2cc(NC(=O)Nc3ccc(C(F)(F)F)cc3)ccc2O[C@@H]1CN(C)Cc1ccc(C(=O)Nc2ccccc2N)cc1	-8	17	·	-3	-3	-2	·
COc1ccc(CN(C)C[C@@H]2OCCCC[C@@H](C)Oc3ccc(NC(=O)Nc4ccc(F)cc4)cc3C(=O)N([C@H](C)CO)C[C@H]2C)cc1	0	7	·	-16	2	13	·
COc1ccc2c3c([nH]c2c1)[C@@H](CO)N(C(=O)C1CCCC1)CC31CN(S(C)(=O)=O)C1	-5	-9	·	-12	·	-1	·
SMILES	DENV2 CPE	RAD52 anneal inh	dFosB act-1	GSIS activator	RAD54 branch	MLL AF4-AF9 inh	dFosB act-2
COc1ccc(/C=C/c2nc3ccccc3n2Cc2ccccc2OC)cc1	16	-38	25*	-5	·	2	1
CC(Sc1nnc2c(n1)[nH]c1ccccc12)C(=O)NC1CCCCC1 (stereo not drawn)	3	-18	22*	14	-9	1	2
CCCC#Cc1ccc2c(c1)O[C@@H](CN(C)Cc1ccncc1)[C@@H](C)CN([C@H](C)CO)S2(=O)=O	?	-36	·	-6	0	4	·
O=C(COC(=O)c1cc(=O)[nH]c2ccccc12)Nc1nccs1	2	-26	?	-1	11	-2	·
Cc1ccc(C)c(NC(=O)CSc2nnc(-c3n[nH]c4ccccc34)o2)c1	·	·	34*	-11	-2	·	-1
CC(C)CN(C(=O)COC(=O)c1ccc(Br)cc1)c1c(N)n(Cc2ccccc2)c(=O)[nH]c1=O	-7	-20	51*	8	·	3	-1
NC(=O)CC(NC(=O)Cc1cccc2ccccc12)c1ccc(NCc2ccc(F)cc2)c([N+](=O)[O-])c1 (stereo not drawn)	·	0	32*	·	4	-3	-6
C[C@@H](NC(=O)[C@H]1N[C@H]2c3ccc(-c4cccnc4)c(=O)n3C[C@H]2[C@@H]1CO)c1ccccc1	0	-5	·	-7	-7	1	·
O=C(NCC1OCCc2ccccc21)c1ccc(NC(=O)c2ccccc2Cl)cc1 (stereo not drawn)	·	·	2	-10	·	·	·
CC(=O)Nc1ccc(S(=O)(=O)NCCS(=O)(=O)N2CCN(c3ccccc3F)CC2)cc1	7	-2	22*	10	7	2	2
CCN(CC)c1nc(NN)nc(Nc2ccc(C)c(Cl)c2)n1	-5	4	42*	·	·	-2	?
Nc1ncnc(N)c1N=Nc1ccccc1	3	-12	-3	3	-9	-2	·
COc1cc(/C=C/c2nc(N)nc(-c3ccccc3O)n2)cc(OC)c1OC	·	·	34*	25	·	·	3
COc1ccc(CC(=O)OCC(=O)Nc2ccc(C(=O)Nc3ccc(OC)cc3)cc2)cc1	5	-20	22*	17	·	0	6
O=C(Nc1ccccc1)NC1(c2cn(CC(=O)N3CCN(c4ccccc4)CC3)nn2)CCCCC1	16	8	·	·	-8	-5	·
O=C(N/N=C/c1cccnc1)c1cccc(S(=O)(=O)Nc2cccc(Cl)c2)c1	?	-11	31*	-3	-1	4	1
COC(=O)c1nn(-c2ccccc2)nc1-c1nn(-c2ccccc2)nc1C(=O)OC	·	·	23*	·	4	·	3
